# Results filed as inconclusive are left out. Calls of active or inactive are those of the source. Rule for the calls, unless noted: active = hit-call score of the fitted dose curve at least 0.9, where 1 is the maximum; inconclusive = response in the unintended direction; inactive = score below 0.9.
# How the values were obtained:
# [1] = CCTE_Harrill_HTTr_Apoptosis_MCF7: CCTE's 6-hour Apoptosis Assessment for the High-Throughput Transcriptomics (HTTr) Platform, in MCF-7 cells cultured in DMEM + 10% fetal bovine serum, Harrill Lab (AID 2284011; active = hit-call score of the fitted dose curve at least 0.9, where 1 is the maximum; inactive = score below 0.9)
# Method in brief: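 MCF-7 cells in DMEM + 10% FBS exposed 6 h to chemicals over an eight-point dilution series. Caspase-3/7 activation imaged by high-content CellEvent Green staining; fitted bidirectionally versus DMSO.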
# [2] = target: Steroid hormone receptor ERR1 (Homo sapiens) (UniProt P11474); assay: ATG_ERRa_TRANS: Attagene TRANS-FACTORIAL HepG2 Assay for human Estrogen-Related Receptor alpha (ERRa) (AID 2282971); conditions: HepG2 Attagene TRANS reporter, ERRa transactivation
# Chain of Steroid hormone receptor ERR1 (Homo sapiens) (P11474 whole entry, looked up, the tested form may be a part): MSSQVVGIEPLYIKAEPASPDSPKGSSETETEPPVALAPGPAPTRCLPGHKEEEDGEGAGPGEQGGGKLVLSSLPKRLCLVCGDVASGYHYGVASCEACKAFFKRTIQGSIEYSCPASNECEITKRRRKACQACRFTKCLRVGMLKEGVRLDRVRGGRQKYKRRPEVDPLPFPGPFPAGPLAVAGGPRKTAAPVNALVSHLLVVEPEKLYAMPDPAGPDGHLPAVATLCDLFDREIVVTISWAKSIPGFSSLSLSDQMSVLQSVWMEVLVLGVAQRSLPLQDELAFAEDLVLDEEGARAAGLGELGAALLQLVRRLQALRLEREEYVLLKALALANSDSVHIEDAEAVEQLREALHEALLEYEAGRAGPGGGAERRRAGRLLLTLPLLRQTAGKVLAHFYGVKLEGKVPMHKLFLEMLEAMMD
# Method in brief: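 HepG2 cells transiently transfected with GAL4-UAS reporter units and chimeric NR-Gal4 constructs; after 24 hour compound incubation, reporter mRNA quantified by RT-PCR, fluorescent labelling and capillary electrophoresis, gain of signal versus DMSO.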
# [3] = target: human Thyroid Receptor alpha (THRa1), THRA (gene 7067) (UniProt P10827); assay: ATG_THRa1_TRANS: Attagene TRANS-FACTORIAL HepG2 Assay for human Thyroid Receptor alpha (THRa1) (AID 2283014)
# Chain of human Thyroid Receptor alpha (THRa1), THRA (gene 7067) (P10827 whole entry, looked up, the tested form may be a part): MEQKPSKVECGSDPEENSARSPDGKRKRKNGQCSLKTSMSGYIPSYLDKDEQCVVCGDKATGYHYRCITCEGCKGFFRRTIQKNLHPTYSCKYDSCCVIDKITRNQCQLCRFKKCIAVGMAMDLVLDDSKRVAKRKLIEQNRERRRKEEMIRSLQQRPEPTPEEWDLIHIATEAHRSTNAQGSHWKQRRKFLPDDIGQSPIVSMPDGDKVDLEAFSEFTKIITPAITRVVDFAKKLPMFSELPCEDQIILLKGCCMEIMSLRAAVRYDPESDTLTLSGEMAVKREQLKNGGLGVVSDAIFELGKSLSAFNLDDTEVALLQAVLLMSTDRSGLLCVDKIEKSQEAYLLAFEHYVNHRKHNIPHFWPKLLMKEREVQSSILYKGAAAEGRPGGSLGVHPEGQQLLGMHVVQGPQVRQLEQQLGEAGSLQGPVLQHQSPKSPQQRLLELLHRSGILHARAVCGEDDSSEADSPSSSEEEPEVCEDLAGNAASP
# Method in brief: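 HepG2 cells transiently transfected with chimeric NR-Gal4 and GAL4-UAS reporter units, dosed 24 h. Reporter mRNA quantified by RT-PCR, fluorescent labeling, HpaI digestion and capillary electrophoresis; gain-of-signal fit versus DMSO.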
# [4] = CCTE_Harrill_HTTr_Viability_MCF7: CCTE's 6-hour Cell Viability Assessment for the High-Throughput Transcriptomics (HTTr) Platform, in MCF-7 cells cultured in DMEM + 10% fetal bovine serum, Harrill Lab (AID 2284010; active = hit-call score of the fitted dose curve at least 0.9, where 1 is the maximum; inactive = score below 0.9)
# Method in brief: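 Viability measured through PI dye exclusion by high-content imaging at 6 h post-dosing.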
# [5] = target: Estrogen-related receptor gamma (Homo sapiens) (UniProt P62508); assay: ATG_ERRg_TRANS: Attagene TRANS-FACTORIAL HepG2 Assay for human Estrogen-Related Receptor gamma (ERRg) (AID 2282977); conditions: HepG2 Attagene TRANS reporter, ERRg transactivation;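 note: hits increase reporter signal over DMSO so potencies reflect activators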
# Chain of Estrogen-related receptor gamma (Homo sapiens) (P62508 whole entry, looked up, the tested form may be a part): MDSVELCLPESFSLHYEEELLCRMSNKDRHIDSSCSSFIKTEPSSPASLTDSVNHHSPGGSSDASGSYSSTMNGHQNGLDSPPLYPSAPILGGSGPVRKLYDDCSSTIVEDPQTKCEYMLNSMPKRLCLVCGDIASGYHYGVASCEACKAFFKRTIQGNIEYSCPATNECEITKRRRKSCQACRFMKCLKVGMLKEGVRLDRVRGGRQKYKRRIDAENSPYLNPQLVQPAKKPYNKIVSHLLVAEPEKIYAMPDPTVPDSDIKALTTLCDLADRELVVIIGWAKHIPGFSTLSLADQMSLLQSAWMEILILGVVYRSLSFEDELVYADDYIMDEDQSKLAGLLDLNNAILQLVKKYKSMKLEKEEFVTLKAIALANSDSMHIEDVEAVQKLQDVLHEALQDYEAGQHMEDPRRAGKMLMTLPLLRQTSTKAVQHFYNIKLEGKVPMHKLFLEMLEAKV
# Method in brief: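 Transient HepG2 transfectants, 24 h compound exposure, GAL4-UAS reporter mRNA by RT-PCR/6-FAM labelling/capillary electrophoresis; positive direction vs DMSO.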
smiles,measurement,setting,value
CCc1cccc(C)c1N(C(=O)CCl)[C@@H](C)COC,outcome,[1],inactive
Cl/C=C\CCl,outcome,[2],inactive
same,outcome,[3],inactive
same,outcome,[4],inactive
same,outcome,[1],inactive
CCCC=NO,outcome,[3],inactive
CCOP(=O)(OCC)OCC,outcome,[5],inactive
O=S(=O)(O)O,outcome,[1],inactive
CN(C)CCC#N,outcome,[3],inactive
same,outcome,[4],inactive
same,outcome,[1],inactive
C=C(Cl)CCl,outcome,[3],inactive
C[C@]12CCC(=O)C(O)=C1CC[C@@H]1[C@@H]2CC[C@]2(C)C(=O)CC[C@@H]12,outcome,[1],inactive
COC(=O)c1ccccc1S(=O)(=O)NC(=O)Nc1nc(C)cc(C)n1,outcome,[4],inactive
same,outcome,[1],inactive
Nc1ccccc1C(=O)OCCc1ccccc1,outcome,[2],inactive
same,outcome,[5],inactive
Cc1ccc(N(SC(F)(Cl)Cl)S(=O)(=O)N(C)C)cc1,outcome,[2],inactive
same,outcome,[5],inactive
same,outcome,[3],inactive
same,outcome,[4],inactive
same,outcome,[1],inactive
CCC(C)(C)O,outcome,[1],inactive
O=[N+]([O-])C=Cc1ccccc1,outcome,[2],inactive
COC(=O)COc1ccc(Cl)cc1Cl,outcome,[2],inactive

# From PubChem BioAssay (EPA / NIEHS)
